# Experimental data: ChEMBL document CHEMBL4513216, “Probing the Open Global Health Chemical Diversity Library for Multistage-Active Starting Points for Next-Generation Antimalarials” (ACS Infect Dis, 2020)
# Among all 69,000 compounds or so, about 8,600 (12%) showed an effect of 50% or more. The list comes from a sample in which strong results are over-represented; it also holds similar structures and randomly drawn compounds.
# Tested on: Plasmodium berghei
# Assay: Screen against P. berghei liver stage (PbLuc), transformed with Luciferase, at 10uM
# Assay type: functional, HepG2
# Conditions: tested at 10 uM
row,SMILES,INHIBITION
1,CN(C)CCOCC1CN(Cc2ccccn2)Cc2nnn(C)c21 (stereo not drawn),-2.35%
2,Cc1cccc(N2CCC(N3CCC4(CN(C)C(=O)O4)C3)CC2)c1C (stereo not drawn),64.4%
3,Cc1nc(CN2CCN(C(=O)Cc3cccc(Cl)c3)CC2)no1,-2.04%
4,COc1ccc(C(C)Nc2nc3c(C)nn(C)c3c(=O)n2C)cc1 (stereo not drawn),-45.2%
5,O[C@]12CCNC[C@H]1CN(c1nccc3ccccc13)CC2,53.9%
6,OC1CCN(c2ccc(CNc3nc4ccccc4o3)cc2F)CC1,-37.7%
7,Cc1n[nH]cc1CNCc1cccc(OCC(F)(F)F)c1,66.3%
8,O=C(NCc1cn2cccnc2n1)C1CC(=O)N(Cc2ccccn2)C1 (stereo not drawn),37.6%
9,CN(C)C(=O)N1CCn2c(Cn3cccn3)cnc2C1,62.5%
10,Cc1nc(CN(C)C2CCN(CCCc3ccccc3)C2)no1 (stereo not drawn),-61.4%
11,CC(C)NC(=O)N1CCC2(CC1)NC(=O)CC2c1ccncc1 (stereo not drawn),-3.51%
12,COCCN1C[C@H](OCc2csc(C)n2)[C@H]2COC[C@H]21,-41.4%
13,CC(C)NC(=O)N1CCC2(CC1)Cc1ccccc1CN(C)C2=O,-6.25%
14,CC(NCC1(N(C)C)CCOCC1)c1ccc(Cl)cc1 (stereo not drawn),-2.025%
15,O=C1CC(c2ccsc2)c2c(n(C3CCOCC3)[nH]c2=O)N1 (stereo not drawn),19%
16,CN1CCCc2cc(CNC(=O)c3ccncc3)ccc21,63.9%
17,O=C(c1ccno1)N1CCC2(CC1)C(=O)Nc1ccccc12,-19.5%
18,Cc1ccc(N2CCCN(C(=O)CCC3CCCO3)CC2)nn1 (stereo not drawn),-14.6%
19,CC(C)CN1CCC2(Cc3ccccc3NC2=O)C1 (stereo not drawn),58.7%
20,CC(C)c1cc(N2CCC(N)CC2)n2nccc2n1,-6.53%
21,O=C1OCCCN1Cc1nc(-c2ccc(N3CCCCC3)cc2)no1,55.5%
22,CN1CC(=O)N(c2ccccc2)CC12CCN(C(=O)CC1CC1)C2 (stereo not drawn),4.68%
23,O=C(NCc1nnc2n1CCCCC2)N1CCc2ccccc2C1,41.2%
24,Cc1nn(C)c(N(C)C)c1CNC(C)COc1ccc(F)cc1 (stereo not drawn),-59.4%
25,Cc1ccc(C(=O)N2CC[C@@]3(O)CCN(C(=O)N(C)C)C[C@H]3C2)cc1Cl,62.8%

row,SMILES,INHIBITION
1,Cn1ccnc(Sc2cccc(C#N)c2)c1=O,15%
2,CN1CCCC(c2cccc(Cc3ccccc3Cl)n2)C1 (stereo not drawn),51.7%
3,COc1ccc(CC2CN(C(=O)c3ocnc3C)CCO2)cc1 (stereo not drawn),46.4%
4,COCC(=O)N1CCC(c2cncc(-c3cccc(F)c3)n2)CC1,8.72%
5,CN(CC(=O)Nc1ccccc1C(=O)NC1CC1)Cc1ccccc1Cl,8.08%
6,COc1cccc(CNC(=O)N2CCN(Cc3cc(C)on3)CC2)c1,-1.62%
7,Cc1noc(C)c1S(=O)(=O)N1CCc2nc(C3CCNCC3)ncc2C1,34%
8,CCOCC(O)CN1CCN(C(=O)c2cccc(CC#N)c2)CC1 (stereo not drawn),9.54%
9,O=C(NCCNS(=O)(=O)c1cccc(Cl)c1)C1CCCO1 (stereo not drawn),38.9%
10,CCN1C(=O)C(C)(C)c2cc(NC(=O)c3ccn(CC)n3)ccc21,-42.9%
11,Cn1ncc2c1C(COCC1CC1)CN(Cc1ccc(F)cc1)C2 (stereo not drawn),-5.69%
12,CN1CC(C(=O)NCc2ccnc(-n3cccn3)c2)CC1=O (stereo not drawn),-0.7%
13,c1ccc(-c2cc(CN3C[C@H]4CC[C@@H](C3)N(CC3CC3)C4)on2)cc1,48.2%
14,Cc1nc(C(C)n2cc3[nH]cccc-3c2=O)cs1 (stereo not drawn),33.7%
15,Cc1ccc(N2CC[C@@H]3[C@@H]2CCN3Cc2ccsc2)nn1,51.2%
16,Cc1noc(C)c1CC(=O)N1CCCC(Cn2ccnc2C)C1 (stereo not drawn),44.7%
17,Cc1cnn(CCNc2ncnc3c2CCN(CC2CCOC2)CC3)c1 (stereo not drawn),60%
18,COCCN(CCOC)C(=O)c1cnn(C)c1-n1c(C)ccc1C,42.1%
19,COCCn1/c(=N\C(=O)CN(C)S(C)(=O)=O)sc2cc(OC)ccc21,2.29%
20,Cc1nc(C)c(S(=O)(=O)NC(=O)c2ccsc2)s1,21.8%
21,Cc1ccc(-n2cc3[nH]c(=O)n(C(C)C)n3c2=O)cc1,0.266%
22,COCCNC(=O)Cn1c(C)cc2nc(SC)n(CC(C)C)c(=O)c21,89.9%
23,NC(=O)NCC(=O)N1CCCC(c2nccn2CC2CCC2)C1 (stereo not drawn),17.5%
24,Fc1cccc(Cl)c1CNCCOc1ccccn1,27%
25,O=C(O)c1cc(-c2ccccc2)ns1,45.9%

row,SMILES,INHIBITION
1,Cc1cc(C)cc(-n2ncc3c2CCCC3N)c1 (stereo not drawn),37.9%
2,O=C(c1csc(-c2ccc(C(F)(F)F)cc2)n1)N1CCCNCC1,62.1%
3,CN(C(=O)c1ccccc1NCC(=O)O)C(C1CC1)C1CC1,25.8%
4,CN1CCC(c2cccc(NCc3ccncc3)n2)CC1,-2.09%
5,CNS(=O)(=O)c1ccc(CNC(=O)c2c(C)oc(C)c2C)cc1,-6.14%
6,CS(=O)(=O)NC[C@]1(O)CCN(C(=O)Cc2cccs2)C[C@H]1O,-8.12%
7,Cc1nn(C2CCCCC2)c2nc(C(C)(C)CN3CCOCC3)[nH]c12,-16.9%
8,COCCN1CCC(c2nc3c([nH]2)CCCNC3=O)CC1,44%
9,CCOc1nnc(CN2CCC(c3cc4ccccc4[nH]3)CC2)s1,-14.2%
10,Cc1nc2ccccn2c1CC(=O)N[C@@H]1CC[C@@H](N2CCOCC2)[C@@H]1O,52%
11,O=C(c1ccco1)N1CC[C@@H]2CN(C3CCOCC3)CCO[C@@H]2C1,22.2%
12,CN(Cc1ccccc1)c1ncccc1CNC1CCCC1,20.4%
13,COc1cc(C)ccc1S(=O)(=O)N1CC[C@](C)(O)[C@H](C)C1,25.5%
14,Cc1cccc(-c2nnc(C(C)NCCn3cc(C)cn3)o2)c1 (stereo not drawn),17.9%
15,Cc1ccnc(CC(C)N(C)Cc2ccc3c(c2)OCCO3)c1 (stereo not drawn),8.11%
16,CN(C)CCN1CCC2(CCN(C(=O)c3cccc(F)c3)CC2)C1=O,0.112%
17,Fc1ccc(OCC2CCCO2)c(NCc2cn3cccnc3n2)c1 (stereo not drawn),59.3%
18,O[C@H]1COCCN(Cc2cccc(C(F)(F)F)c2)C1,-4.82%
19,CC(c1cccc(Cl)c1)N(C)Cc1nc2c(cnn2C)c(=O)[nH]1 (stereo not drawn),15.32%
20,COCCN1CCC2(CCCN(C(=O)c3cncn3C)C2)CC1,49.7%
21,CCc1nc(CN2CCN(C(=O)C3(C#N)CCCCC3)CC2)cs1,-9.37%
22,Cc1ccc(CN(Cc2nc3c(cnn3C)c(=O)[nH]2)C2CC2)o1,15.5%
23,CCOCC(=O)N1CCc2c(ncnc2N2CCOCC2)C1,-68.2%
24,CCCN(CCC)C(=O)c1cnn(C)c1C,51.3%
25,Cc1ccc(F)cc1S(=O)(=O)N1C[C@@H](C)[C@@](C)(O)C1,43.6%

row,SMILES,INHIBITION
1,CC(=O)NCCN1CCC(c2cccs2)CC1,-19.4%
2,N#Cc1ccc(OCCN2CCn3c(nnc3C3CC3)C2)cc1,11.2%
3,Fc1ccc(OCC2CCCO2)c(NCc2noc(C3CC3)n2)c1 (stereo not drawn),35.5%
4,CCn1cc(CN2CCCN(C(=O)CCSC)CC2)cn1,5.9%
5,CC(=O)N1CCC(n2ccc(-c3cnc(N4CCOCC4)nc3)n2)CC1,17.4%
6,CSc1nccn1-c1cccc(C(=O)NCCC(=O)NC(C)C)c1,15.5%
7,CS(=O)(=O)C1CCN(S(=O)(=O)c2ccc(F)c(F)c2)C1 (stereo not drawn),21.2%
8,Cc1cccc(-c2nc(N)nc3c2CN(C(=O)c2ccncn2)C3C)c1 (stereo not drawn),19.9%
9,CCc1cnc(N2CC[C@@H]3CN(C(=O)c4ccco4)CCO[C@@H]3C2)nc1,92.5%
10,CCC[C@@H]1CN(S(=O)(=O)c2ccc3[nH]c(=O)[nH]c3c2)C[C@H]1NC(C)=O,3.73%
11,Cc1csc(C(C)(C)NCc2ncc(-c3ccc(F)cc3)o2)n1,-46.4%
12,Cc1ccc(Oc2c(F)cccc2OC[C@@H](N)CC(C)C)cc1,79.6%
13,Cc1cccc(C2(CNC(=O)CO)CCCC2)c1,21.5%
14,Cc1n[nH]c(C)c1NC(=O)c1cccc(OCC(F)(F)F)n1,-14.9%
15,Cc1n[nH]c(CN2CCN(Cc3ccccc3)[C@@H]3CS(=O)(=O)C[C@@H]32)n1,18.9%
16,NC(=O)NCCC(=O)N1CCC(c2cc(Cc3ccccc3)n[nH]2)CC1,-5.22%
17,CCc1csc(C2CCCN(C(=O)c3ccnc(N(C)C)c3)C2)n1 (stereo not drawn),27.6%
18,Cc1cnn(CC2CN(Cc3nc4ccccc4nc3C)CCO2)c1 (stereo not drawn),58%
19,CS(=O)(=O)NC1(CCc2ccc(NC(=O)C3CC3)nc2)CCCCC1,40.6%
20,Cc1cnn(CC2CN(CC(=O)N(C)Cc3cccs3)CCO2)c1 (stereo not drawn),35.3%
21,CC(C)c1cc(C(=O)N2CCN(c3ccncc3)CC2)n(C)n1,-106%
22,Cc1ccc(N(CCC#N)C(=O)CCc2cccnc2)cc1C,11.9%
23,Cc1cccc(NC(=O)NCC2(N3CCOCC3)CCSC2)c1 (stereo not drawn),34.5%
